Experimental data taken from PubChem BioAssay (NCATS).
Results filed as inconclusive are left out. The source made the active and inactive calls. Unless noted, calls follow the shape of the full dose curve.

Legend:
[1] = biological target: Estrogen receptor (Homo sapiens) (UniProt P03372); test: qHTS assay for small molecule antagonists of estrogen receptor alpha signaling (AID 588513; active = well fitted curve in the direction sought with a large enough effect in the signal ratio, with a control signal flat, not every such curve was filed as active; the % refers to the signal ratio; also: % is scaled to controls: 0 for no effect and ±100 for the full control effect)
Outline: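 ER-alpha-UAS-bla GripTite HEK 293 cells in 2% charcoal/dextran-treated FBS medium; compounds titrated (1:2, duplicate), then stimulated with 0.5 nM 17-beta-estradiol for 18 h at 37C. CCF4 beta-lactamase fluorescence; Hill-fit IC50 and efficacy.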

[2] = biological target: Estrogen receptor (Homo sapiens) (UniProt P03372); test: qHTS assay for small molecule agonists of estrogen receptor alpha signaling (AID 588514);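 also: 0% = vehicle only and 100% = reference agonist; nearly all actives have a fitted effect of over 70% in size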
Outline: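 Cells were plated at 5000/well, incubated 4 hrs at 37 C, dosed with compound titration series, incubated 18 hrs at 37 C, loaded with CCF4 dye for 2 hrs at RT, then fluorescence was read.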

[3] = biological target: Glucocorticoid receptor (Homo sapiens) (UniProt P04150); test: qHTS assay for small molecule agonists of glucocorticoid receptor signaling (AID 588532; active = well fitted curve in the direction sought with a large enough effect in the signal ratio, with a control signal flat; the % refers to the signal ratio;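 also: 100% = dexamethasone at 0.1 µM and 0% = DMSO only wells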); details: HeLa MMTV-bla, beta-lactamase ratio, agonist, 18 h; stronger effect = higher value; percent of dexamethasone control, DMSO zero
Outline: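 MMTV-bla HeLa beta-lactamase reporter cells in 1% charcoal/dextran FBS medium, compounds up to 92 uM for 18 h at 37 C, CCF4 readout; normalized to 0.1 uM dexamethasone (100%), EC50 and efficacy from Hill fits.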

[4] = qHTS assay for small molecule antagonists of peroxisome proliferator-activated receptor delta signaling (AID 588535); details: HEK293T PPARd-UAS-bla, beta-lactamase FRET ratio, 18 h; 460 nm channel;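 also: cells co-treated with a PPAR-delta agonist as stimulator during compound exposure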
Outline: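 Antagonist-mode beta-lactamase reporter (GeneBLAzer PPAR-delta-UAS-bla) in HEK293T cells, 2% charcoal/dextran FBS, 4000 cells/well. Compound titrations, 18 h at 37 C; CCF4 ratio read, IC50 and efficacy from Hill fits.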

[5] = biological target: Peroxisome proliferator-activated receptor gamma (Homo sapiens) (UniProt P37231); test: qHTS assay for small molecule agonists of peroxisome proliferator-activated receptor gamma signaling (AID 588536; active = well fitted curve in the direction sought with a large enough effect in the signal ratio, with a control signal flat, not every such curve was filed as active; the % refers to the signal ratio;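 also: 0% = DMSO basal wells and 100% = rosiglitazone at 2 µM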)
Outline: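 HEK293 UAS-bla reporter line, 1% charcoal/dextran FBS; titration, 16 h, 37 C; CCF4 loading 2 h RT; fluorescence 460/530 nm. Normalized to rosiglitazone 2 uM = 100%, DMSO = 0%.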

[6] = biological target: Vitamin D3 receptor (Homo sapiens) (UniProt P11473); test: qHTS assay for small molecule antagonists of vitamin D receptor signaling (AID 588541);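 also: receptor activated by calcitriol during compound treatment; series mostly up to about 77 µM; % is scaled to controls: 0 for no effect and ±100 for the full control effect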
Outline: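 VDR-UAS-bla HEK293T cells in 2% charcoal-stripped FBS were stimulated with 1-alpha,25-dihydroxyvitamin D3 (3 nM final) plus compound for 16 h at 37 C. The beta-lactamase CCF4 readout was normalized to 50 nM agonist and DMSO, and Hill fits gave IC50.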

[7] = qHTS assay for small molecule agonists of retinoid X receptor alpha signaling (AID 588544); details: HEK293T RXRa-UAS-bla, beta-lactamase reporter, 18 h; 530 nm emission;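 as to activation: 0% = DMSO basal wells and 100% = reference agonist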
[8] = biological target: Retinoic acid receptor RXR-alpha (Homo sapiens) (UniProt P19793); test: as above
[9] = biological target: Thyroid hormone receptor beta (Homo sapiens) (UniProt P10828); test: qHTS assay for small molecule agonists of thyroid hormone receptor beta signaling (AID 588545)
Outline: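 HEK 293 TR-UAS-bla; agonist mode; 18 hrs, 37 C; CCF4, ex 405/em 460 and 530 nm; norm. T3 10 nM = 100%, DMSO = 0%; Hill fit → EC50, efficacy.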

[10] = qHTS assay for small molecule antagonists of retinoid X receptor alpha signaling (AID 588546; active = well fitted inhibition curve with a large enough effect in the signal ratio, with a control signal flat, not every such curve was filed as active; the % refers to the signal ratio;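 also: cells stimulated with 9-cis-retinoic acid as agonist; % is scaled to controls: 0 for no effect and ±100 for the full control effect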); details: HEK293T RXRa-UAS-bla, beta-lactamase ratio, antagonist mode; measured here: W530 green channel, cytotoxicity proxy
Outline: (§1)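 Beta-lactamase reporter inhibition, read as CCF4 fluorescence ratio (ex 405, em 460/530 nm) after 2 h at RT. HEK293T UAS-bla cells, 2500/well, were stimulated with 9-cis-RA at 500 or 100 nM final alongside test compound for 18 h at 37 C.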

[11] = biological target: Retinoic acid receptor RXR-alpha (Homo sapiens) (UniProt P19793); test: as above; details: HEK293T RXRa-UAS-bla, beta-lactamase ratio, antagonist mode
Outline: as §1

[12] = qHTS assay for small molecule activators of the nuclear factor-kappa B (NF-kB) signaling pathway (AID 651749; active = well fitted activation curve with a large enough effect in the signal ratio; the % refers to the signal ratio; also: series mostly up to about 77 µM; % of control where 0% means no effect); details: NF-kB-bla ME-180 cells, beta-lactamase FRET ratio, 16 h; activation: stronger effect = higher value
Outline: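 NF-kB-bla ME-180 cells carrying a beta-lactamase reporter under an NF-kB response element, 2,000 cells/well, exposed to compound for 16 hr at 37C; FRET-based beta-lactamase fluorescence read-out of pathway activation.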

[13] = qHTS assay for environmental chemicals that activate the Aryl hydrocarbon Receptor (AhR) signaling pathway (AID 651777; active = well fitted curve in the direction sought with a large enough effect; an effect the other way counts as inactive or inconclusive; also: % of control where 0% means no effect; nearly all actives have a fitted effect of over 15% in size); details: 1A2-DRE human hepatoma cells, luciferase, 24 h; activation: stronger effect = higher value
Outline: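 1A2-DRE human hepatoma reporter line; 1,200 cells/well; cmpd or DMSO 24 h, 37 C/5% CO2; One-Glo 30 min RT; luciferase lum.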

[14] = biological target: Peroxisome proliferator-activated receptor alpha (Homo sapiens) (UniProt Q07869); test: qHTS assay for small molecule agonists of the peroxisome proliferator-activated receptor alpha (PPARalpha) signaling pathway (AID 651778; active = well fitted curve in the direction sought with a large enough effect; an effect the other way counts as inactive or inconclusive; also: % of control where 0% means no effect); details: PathHunter PPARalpha complementation, chemiluminescence, 6 h; max response: stronger effect = higher value
Outline: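 Enzyme-fragment complementation assay in which ligand-bound PPARalpha translocates and forms an active enzyme that generates chemiluminescence. Cells were plated overnight, exposed to compound for 6 hr at 37 C, and then given detection reagent for 60 min at room temperature.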

[15] = qHTS assay for small molecule agonists of the antioxidant response element (ARE) signaling pathway measured by Nrf2-dependant transcriptional activity - cell viability counter screen (AID 720653; active = well fitted curve in the direction sought with a large enough effect in the repeat runs; an effect the other way counts as inactive or inconclusive; also: % is scaled to controls: 0 for no effect and ±100 for the full control effect); details: ARE-bla HepG2 viability, CellTiter-Glo ATP luminescence, 16 h; max response: stronger effect = lower value
Outline: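 ARE-bla HepG2 cells treated with compounds for 16 h at 37C; this counter screen measures viability as intracellular ATP by CellTiter-Glo luminescence after 30 min at room temperature.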

[16] = qHTS assay for cell viability of HEK293 cells (AID 743288; active = well fitted curve in the direction sought with a large enough effect; an effect the other way counts as inactive or inconclusive; also: % is scaled to controls: 0 for no effect and ±100 for the full control effect; nearly all actives have a fitted effect of over 50% in size); details: ATP luminescence (CellTiter-Glo), 18 h; max response: stronger effect = lower value
Outline: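 Parental HEK293 cells, 2,000 per well, preincubated at least 5 h at 37 C, then exposed to compounds in DMSO for 18 h at 37 C. Viability by CellTiter-Glo ATP luminescence after 30 min at room temperature.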

[17] = qHTS assay for cell viability of the p53RE-bla HCT-116 cell line (AID 743292; active = well fitted curve in the direction sought with a large enough effect; an effect the other way counts as inactive or inconclusive; also: % is scaled to controls: 0 for no effect and ±100 for the full control effect; nearly all actives have a fitted effect of over 55% in size)
Outline: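 HCT-116 p53RE-bla cells seeded 4,000/well; 5 h at 37 C; compound (DMSO) added; 16 h at 37 C; CellTiter-Glo added, 30 min RT; luminescence read.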

[18] = biological target: Nuclear receptor subfamily 1 group I member 2 (Rattus norvegicus) (UniProt Q9R1A7); test: qHTS assay for small molecule activators of the rat pregnane X receptor (rPXR) signaling pathway (AID 651751; call rule not given here; also: 0% is about no effect); details: rPXR reporter cells, luciferase (One-Glo), 24 h
[19] = qHTS assay for small molecule activators of the human pregnane X receptor (PXR) signaling pathway (AID 720659; call rule not given here; also: 0% is about no effect)
[20] = biological target: Thyroid hormone receptor beta (Homo sapiens) (UniProt P10828); test: qHTS assay for small molecule antagonists of thyroid hormone receptor beta signaling (AID 588547; active = well fitted inhibition curve with a large enough effect in the signal ratio, with a control signal flat, not every such curve was filed as active; the % refers to the signal ratio); details: TR-UAS-bla HEK293, beta-lactamase ratio, antagonist mode, 18 h
Outline: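 TR-UAS-bla GripTite HEK293 cells in 2% charcoal/dextran FBS medium; compounds 0.59 nM to 92 uM with T3 at 0.4nM final, 18 h at 37 C. Beta-lactamase read by CCF4 fluorescence (460/530 nm); Hill fits gave IC50 and efficacy.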

Sequence of Peroxisome proliferator-activated receptor alpha (Homo sapiens) (Q07869 whole entry, looked up, the tested form may be a part): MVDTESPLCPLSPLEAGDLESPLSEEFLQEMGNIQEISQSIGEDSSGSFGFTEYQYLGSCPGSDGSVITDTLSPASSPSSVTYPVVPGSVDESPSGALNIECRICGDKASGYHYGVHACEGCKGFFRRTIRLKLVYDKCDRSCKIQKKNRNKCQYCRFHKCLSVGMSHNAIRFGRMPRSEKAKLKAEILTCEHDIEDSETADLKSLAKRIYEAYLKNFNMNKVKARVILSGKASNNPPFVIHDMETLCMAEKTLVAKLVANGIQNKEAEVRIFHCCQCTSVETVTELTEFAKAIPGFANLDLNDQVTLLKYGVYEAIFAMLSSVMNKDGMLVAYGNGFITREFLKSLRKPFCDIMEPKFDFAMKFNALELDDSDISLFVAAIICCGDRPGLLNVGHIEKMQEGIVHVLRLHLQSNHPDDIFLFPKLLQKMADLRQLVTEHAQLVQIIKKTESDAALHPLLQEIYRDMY
Sequence of Glucocorticoid receptor (Homo sapiens) (P04150 whole entry, looked up): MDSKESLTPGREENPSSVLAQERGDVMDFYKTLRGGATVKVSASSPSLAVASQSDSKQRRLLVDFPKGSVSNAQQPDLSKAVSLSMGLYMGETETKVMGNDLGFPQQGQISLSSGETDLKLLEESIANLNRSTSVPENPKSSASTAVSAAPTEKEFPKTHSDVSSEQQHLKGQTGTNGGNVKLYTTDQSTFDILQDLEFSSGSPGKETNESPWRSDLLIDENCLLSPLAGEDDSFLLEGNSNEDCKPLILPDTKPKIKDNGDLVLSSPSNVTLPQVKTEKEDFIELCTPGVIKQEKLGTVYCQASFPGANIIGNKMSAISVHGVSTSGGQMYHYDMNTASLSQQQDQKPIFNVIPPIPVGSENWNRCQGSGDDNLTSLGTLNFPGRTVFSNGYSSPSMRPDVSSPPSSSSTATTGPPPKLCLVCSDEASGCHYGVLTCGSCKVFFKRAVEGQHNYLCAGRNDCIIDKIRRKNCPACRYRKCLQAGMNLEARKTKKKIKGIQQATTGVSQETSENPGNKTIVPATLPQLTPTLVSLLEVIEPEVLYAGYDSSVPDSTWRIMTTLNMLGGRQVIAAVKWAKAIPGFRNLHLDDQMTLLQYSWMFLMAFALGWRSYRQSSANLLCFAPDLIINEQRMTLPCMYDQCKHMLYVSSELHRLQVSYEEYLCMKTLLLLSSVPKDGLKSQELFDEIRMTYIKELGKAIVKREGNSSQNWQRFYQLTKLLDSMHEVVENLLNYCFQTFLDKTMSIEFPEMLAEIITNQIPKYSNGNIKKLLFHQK
Sequence of Nuclear receptor subfamily 1 group I member 2 (Rattus norvegicus) (Q9R1A7 whole entry, looked up): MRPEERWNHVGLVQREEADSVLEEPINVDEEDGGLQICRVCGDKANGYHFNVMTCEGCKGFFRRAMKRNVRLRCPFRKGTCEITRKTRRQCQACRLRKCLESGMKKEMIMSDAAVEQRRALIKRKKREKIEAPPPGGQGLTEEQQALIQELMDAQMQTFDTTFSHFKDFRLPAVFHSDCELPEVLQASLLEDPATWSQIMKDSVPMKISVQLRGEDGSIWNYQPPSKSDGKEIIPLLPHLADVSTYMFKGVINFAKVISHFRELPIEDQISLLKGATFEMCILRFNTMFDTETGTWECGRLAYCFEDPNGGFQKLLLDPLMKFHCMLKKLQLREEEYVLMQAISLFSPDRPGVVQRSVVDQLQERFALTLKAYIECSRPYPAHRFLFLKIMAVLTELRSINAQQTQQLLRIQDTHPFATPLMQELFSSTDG
Sequence of Retinoic acid receptor RXR-alpha (Homo sapiens) (P19793 whole entry, looked up): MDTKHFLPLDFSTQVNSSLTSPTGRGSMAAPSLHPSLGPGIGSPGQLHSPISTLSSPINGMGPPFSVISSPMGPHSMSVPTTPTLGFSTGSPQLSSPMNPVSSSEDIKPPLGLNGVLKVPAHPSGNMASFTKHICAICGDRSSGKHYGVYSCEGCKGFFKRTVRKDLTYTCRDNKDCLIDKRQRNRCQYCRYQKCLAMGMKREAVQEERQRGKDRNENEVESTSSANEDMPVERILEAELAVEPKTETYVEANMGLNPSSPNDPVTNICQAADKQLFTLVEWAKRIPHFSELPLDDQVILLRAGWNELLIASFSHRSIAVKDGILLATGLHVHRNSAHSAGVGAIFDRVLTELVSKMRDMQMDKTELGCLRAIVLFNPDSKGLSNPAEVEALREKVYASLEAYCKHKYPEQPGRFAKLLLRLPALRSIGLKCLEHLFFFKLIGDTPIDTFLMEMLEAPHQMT
Sequence of Peroxisome proliferator-activated receptor gamma (Homo sapiens) (P37231 whole entry, looked up): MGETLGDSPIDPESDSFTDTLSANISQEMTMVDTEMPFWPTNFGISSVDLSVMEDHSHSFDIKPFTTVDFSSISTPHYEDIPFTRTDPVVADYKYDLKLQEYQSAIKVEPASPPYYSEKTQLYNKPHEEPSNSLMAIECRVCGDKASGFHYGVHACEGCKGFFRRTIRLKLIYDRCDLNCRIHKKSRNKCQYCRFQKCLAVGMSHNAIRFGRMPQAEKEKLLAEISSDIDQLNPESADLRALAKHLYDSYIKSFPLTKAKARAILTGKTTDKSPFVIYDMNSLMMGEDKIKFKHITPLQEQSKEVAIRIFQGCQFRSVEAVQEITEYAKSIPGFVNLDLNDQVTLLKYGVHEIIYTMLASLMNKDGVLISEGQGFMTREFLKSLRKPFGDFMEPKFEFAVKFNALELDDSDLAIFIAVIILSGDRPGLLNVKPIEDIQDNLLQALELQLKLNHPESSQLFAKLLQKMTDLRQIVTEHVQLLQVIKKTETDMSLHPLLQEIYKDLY
Sequence of Thyroid hormone receptor beta (Homo sapiens) (P10828 whole entry, looked up): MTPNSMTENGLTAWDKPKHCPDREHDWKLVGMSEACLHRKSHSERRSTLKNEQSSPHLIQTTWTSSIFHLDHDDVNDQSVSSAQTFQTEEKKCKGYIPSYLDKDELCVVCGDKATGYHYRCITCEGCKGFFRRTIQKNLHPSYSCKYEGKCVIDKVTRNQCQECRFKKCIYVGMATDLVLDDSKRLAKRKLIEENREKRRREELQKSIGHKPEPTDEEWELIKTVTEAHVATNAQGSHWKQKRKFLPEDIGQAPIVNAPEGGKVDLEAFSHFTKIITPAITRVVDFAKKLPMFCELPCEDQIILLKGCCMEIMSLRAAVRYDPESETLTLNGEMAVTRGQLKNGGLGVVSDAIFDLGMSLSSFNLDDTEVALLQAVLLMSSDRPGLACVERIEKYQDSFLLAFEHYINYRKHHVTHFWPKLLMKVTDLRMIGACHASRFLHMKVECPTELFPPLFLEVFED
Sequence of Vitamin D3 receptor (Homo sapiens) (P11473 whole entry, looked up): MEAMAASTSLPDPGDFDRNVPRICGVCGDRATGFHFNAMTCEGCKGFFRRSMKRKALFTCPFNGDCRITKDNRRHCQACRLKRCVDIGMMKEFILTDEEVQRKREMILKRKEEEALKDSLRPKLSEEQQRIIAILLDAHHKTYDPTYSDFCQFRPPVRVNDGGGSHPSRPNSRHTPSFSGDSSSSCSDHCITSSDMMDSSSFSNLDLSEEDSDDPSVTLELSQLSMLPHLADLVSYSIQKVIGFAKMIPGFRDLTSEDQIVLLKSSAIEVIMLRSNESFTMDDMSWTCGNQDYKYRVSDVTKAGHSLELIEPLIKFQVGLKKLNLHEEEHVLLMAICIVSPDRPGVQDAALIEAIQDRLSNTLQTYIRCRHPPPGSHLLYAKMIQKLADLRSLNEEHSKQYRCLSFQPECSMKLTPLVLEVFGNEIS
Sequence of Estrogen receptor (Homo sapiens) (P03372 whole entry, looked up): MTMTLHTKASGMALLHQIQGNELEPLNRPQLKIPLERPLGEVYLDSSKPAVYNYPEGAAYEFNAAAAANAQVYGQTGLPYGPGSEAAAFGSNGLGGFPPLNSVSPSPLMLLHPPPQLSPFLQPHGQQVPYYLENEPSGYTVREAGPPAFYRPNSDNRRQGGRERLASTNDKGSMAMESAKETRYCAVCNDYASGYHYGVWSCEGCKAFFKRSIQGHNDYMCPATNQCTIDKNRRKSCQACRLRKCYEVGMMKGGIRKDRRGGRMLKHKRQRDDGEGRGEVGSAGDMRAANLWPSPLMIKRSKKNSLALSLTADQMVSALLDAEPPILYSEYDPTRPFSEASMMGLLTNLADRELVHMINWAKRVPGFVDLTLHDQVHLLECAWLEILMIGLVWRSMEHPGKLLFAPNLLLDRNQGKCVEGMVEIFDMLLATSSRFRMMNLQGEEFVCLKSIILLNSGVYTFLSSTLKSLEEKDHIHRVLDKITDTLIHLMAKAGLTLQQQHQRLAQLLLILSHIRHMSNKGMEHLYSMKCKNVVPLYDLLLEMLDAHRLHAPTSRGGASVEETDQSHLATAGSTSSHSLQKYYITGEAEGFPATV

CC1=CC2C3CC(C=C3C)C2C1 (stereo not given)
7.89%: max response [4]
-8.84%: max response [7]
-10.9%: max response [10]
inactive: Potency [1] | Potency [2] | activation [3] 1.22% | outcome [5] | Potency [6] | Potency [8] | Potency [9] | max response [11] 3.65% | activation [12] -0.782% | activation [13] -1.81% | max response [14] -1.19% | max response [15] 1.82% | max response [16] -3.16% | Potency [17] | max response [18] -0.63% | outcome [19]

CC(C)OB(OC(C)C)OC(C)C
-7.32%: max response [10]
-15.5%: max response [7]
inactive: Potency [1] | Potency [2] | outcome [5] | Potency [6] | Potency [8] | activation [12] 1.02% | activation [13] 9.09% | max response [14] -0.0686% | max response [15] -7.65% | max response [16] -7.12% | Potency [17] | max response [18] 0.348% | outcome [19]

CC1(C)CC(N)CC(C)(CN)C1 (stereo not given)
-12.5%: max response [10]
-18%: max response [4]
inactive: Potency [1] | Potency [2] | activation [3] 10.3% | outcome [5] | Potency [8] | Potency [9] | max response [11] 4.46% | activation [12] -0.653% | max response [14] -3.48% | max response [15] -2.66% | max response [16] -2.22% | max response [18] -2.15% | outcome [19]
-8.73%: max response [7]

C=CCCCCCCCCC=O
14.1%: max response [4]
inactive: Potency [1] | Potency [2] | activation [3] 4.91% | outcome [5] | Potency [6] | Potency [8] | Potency [9] | max response [11] -16.9% | activity change % (negative = inhibition) [20] 19.2% | activation [12] -0.972% | activation [13] 0.287% | max response [14] -1.39% | max response [15] 3.17% | max response [16] -14% | Potency [17] | max response [18] -2.8% | outcome [19]
-4.83%: max response [10]
-12%: max response [7]

Fc1ccc(Br)cc1
4.76%: max response [7]
-8.4%: max response [10]
inactive: Potency [1] | Potency [2] | activation [3] 9.16% | Potency [6] | Potency [8] | Potency [9] | activation [12] 1.17% | activation [13] 2.85% | max response [14] -2.75% | max response [16] -0.046% | Potency [17] | max response [18] -1.72% | outcome [19]

Cc1ccc(S(=O)(=O)N=C=O)cc1
5.8%: max response [4]
inactive: Potency [1] | Potency [2] | activation [3] 20.2% | outcome [5] | Potency [6] | Potency [8] | Potency [9] | max response [11] 12.7% | activity change % (negative = inhibition) [20] 8.97% | activation [12] -0.506% | activation [13] -0.31% | max response [14] -0.858% | max response [15] -7.8% | max response [16] -6.04% | Potency [17] | max response [18] -1.2% | outcome [19]
15.4%: max response [7]
-8.47%: max response [10]
